Hits are enriched below; roughly 2.8% of the tested compounds scored in any of these assays.
Pol kappa inh-1 – blocks human DNA polymerase kappa activity; Q9UBT6; purified Pol kappa, fluorescent DNA synthesis assay, 10 min; Potency, µM (series often up to 107 µM), hits mostly inhibitors; 400,000 compounds, 0.53% hits; AID 588579
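First, compounds were pin-transferred onto 10 nM Pol kappa. After 15 min at room temperature, substrate was added to 50 nM final. Fluorescence was then measured kinetically at 0 and 10 min.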
PI5P4Ka inh – PI5P4K alpha (human) kinase inhibition. P48426. PI5P4Kalpha enzyme, ADP-Glo luminescence, 60 min; stronger effect = lower value. max response, %. 330,000 compounds, 1.2% hits. AID 652105; active = max response of -50% or lower; inconclusive = between -30% and -50%; inactive = -30% or higher; note: value at the top dose of about 77 µM
Target sequence (P48426 whole entry, looked up): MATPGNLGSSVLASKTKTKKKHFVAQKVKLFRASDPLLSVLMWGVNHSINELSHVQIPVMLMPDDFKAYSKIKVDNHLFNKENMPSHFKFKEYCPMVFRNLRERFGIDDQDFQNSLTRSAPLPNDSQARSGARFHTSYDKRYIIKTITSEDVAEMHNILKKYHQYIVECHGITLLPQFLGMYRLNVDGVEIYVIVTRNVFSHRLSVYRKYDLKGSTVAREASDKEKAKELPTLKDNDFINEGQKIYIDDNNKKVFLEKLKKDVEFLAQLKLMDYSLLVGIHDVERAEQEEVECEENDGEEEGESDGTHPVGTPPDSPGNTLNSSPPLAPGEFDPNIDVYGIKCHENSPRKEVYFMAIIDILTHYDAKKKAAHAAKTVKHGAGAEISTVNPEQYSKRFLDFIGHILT
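Controls without substrate or without enzyme flank wells where PI5P4Kalpha converts substrate using 5 microM ATP (final). Incubation lasts 60 minutes at room temperature; ADP formed is read by ADP-Glo luminescence.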
PI4K2A block – blocks human PI4K2A kinase activity. Q9BTU6. purified PI4K2A, ADP-Glo luminescence, 1 h; stronger effect = lower value. activity change, negative = inhibition, % at 76.9 µM. 420,000 compounds, 0.13% hits. AID 1346378; in the data active = activity change below about -50%; inconclusive = mostly about -30% to -49%
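ADP-Glo luminescence measured ADP generated by PI4K2A enzyme (4 ug/mL before mixing) with 1.2 mM PI substrate (pre-mix) and 300 microM ATP (pre-mix). Tris pH7.5 buffer with MgCl2, Triton X-100; 1 h reaction at ambient temperature.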
POLI inh – blocks human DNA polymerase iota activity. AID 588590. 390,000 compounds, 1% hits. Potency, µM (titrated, usually from 115 µM), most hits filed as inhibitors. Pol iota fluorescent replication assay, 10 min. Q9UNA4
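Pol iota at 10 nM preincubated 15 min with compounds at room temperature; reaction started with fluorescent substrate, 50 nM final. Fluorescence read kinetically at 0 and 10 min; buffer-only wells as negative control.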
POLB inh – inhibitors of human DNA polymerase beta; Potency, µM (highest dose often 114 µM), usual class: inhibitors; P06746; 340,000 compounds, 1.3% hits; Pol beta primer extension/strand displacement, fluorescence kinetic; AID 485314
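Human Pol beta at 10 nM; strand-displacement substrate 50 nM final. Compound exposure 15 min at room temperature before start, reaction 10 min at room temperature.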
Pol eta inh-1 – blocks human DNA polymerase eta activity; Q9Y253; recombinant Pol eta, fluorescent DNA replication assay; Potency, µM (highest dose often 114 µM), usual class: inhibitors; 390,000 compounds, 1.2% hits; AID 588591
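Fluorescent replication assay: 50 nM final substrate added after a 15 min room-temperature compound preincubation with 10 nM enzyme. Signal taken at 0 min and again at 10 min.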
GALK inh confirm – confirmation of human galactokinase (GALK) inhibitors; purified GALK, Kinase-Glo ATP depletion luminescence; 150 compounds, 70% hits; AID 2015; shares compounds with Pol eta inh-1; Potency, µM (top dose mostly 115 µM), usual class: inhibitors
GALK redox cs – counter-screen for GALK inhibitors: redox cycling H2O2 generation. Phenol red-HRP H2O2 redox cycling, absorbance 600 nm. 150 compounds, 40% hits. Potency, µM (titrated, usually from 115 µM), most hits filed as inhibitors. shares compounds with Pol eta inh-1
HEK293 tox – reduces HEK-293 cell viability in GALK counter-screen. shares compounds with Pol eta inh-1. HEK-293 viability, ATP luminescence (CellTiter-Glo), 24/48 h. Potency, µM (top dose mostly 46.1 µM), usual class: inhibitors. 170 compounds, 10% hits. AID 2547
Pol kappa inh-2 – confirmation of human DNA polymerase kappa inhibitors; shares compounds with Pol eta inh-1; purified Pol-kappa, fluorescent strand-displacement substrate; Potency, µM, actives largely listed as inhibitors; 920 compounds, 76% hits
Pol eta inh-2 – confirmation of human DNA polymerase eta inhibitors. shares compounds with Pol eta inh-1. Pol eta primer extension, TAMRA/BHQ fluorescence, 10 min. Potency, µM, usual class: inhibitors. 2,600 compounds, 64% hits
Large screens that a line does not name were inactive (follow-up assays come after a bar, where shown). Unless noted, calls come from the whole dose curve; as a rule, active = well fitted curve in the direction sought with a large enough effect; inconclusive = small, poorly fitted or top-dose-only effect, or another doubt; inactive = no such curve, though single readings can be large; an effect the other way counts as inactive or inconclusive.

O=C(OCC(=O)N1CCN(C(=O)c2ccco2)CC1)c1ccc(S(=O)(=O)N2CCCCC2)cc1	POLB inh inconclusive
CCCCN(CCCC)C(C(N)=O)c1ccc(OC)cc1 (stereo not drawn)	none (no result: Pol kappa inh-1, PI5P4Ka inh, POLI inh, POLB inh, Pol eta inh-1)
COc1ccc(/C=C/C(=O)O)cc1S(=O)(=O)N1CCCc2ccccc21	POLB inh inconclusive, Pol eta inh-1 44.7µM | Pol eta inh-2 60.1
NC(=O)COC(=O)c1ccc(S(=O)(=O)NCc2ccco2)cc1	Pol kappa inh-1 inconclusive, POLI inh 14µM, POLB inh inconclusive, Pol eta inh-1 35µM | Pol eta inh-2 inconclusive
CCOCCCN(Cc1ccco1)S(=O)(=O)c1cc2c(cc1Cl)NC(=O)CO2	POLI inh inconclusive, POLB inh inconclusive, Pol eta inh-1 79.4µM (no result: PI5P4Ka inh) | Pol kappa inh-2 inconclusive | Pol eta inh-2 inconclusive
CCOc1ccc(C(=O)Nc2ccccc2OCc2cc(=O)n3ccccc3n2)cc1	none (no result: PI5P4Ka inh)
Cc1nn(-c2ccc(Cl)cc2)c(=O)c2ccccc12	none
O=C(O)CCN1CC2([N+](=O)[O-])C=CC(=O)C([N+](=O)[O-])(C1)C2CC(=O)c1ccccc1 (stereo not drawn)	Pol kappa inh-1 inconclusive, POLI inh inconclusive, POLB inh 28µM, Pol eta inh-1 18µM | Pol kappa inh-2 17 | Pol eta inh-2 30
O=C(COc1ccccc1)NCCSCc1ccco1	Pol kappa inh-1 inconclusive, POLI inh inconclusive, POLB inh inconclusive, Pol eta inh-1 14µM | Pol eta inh-2 inconclusive
CC(=O)Nc1ccc(/C(C)=N/NC(=O)c2ccc(F)cc2)cc1	none
COc1cc(/C=C(/C#N)C(=O)Nc2ccccc2)c(Br)cc1OCc1ccc(C(=O)O)cc1	POLI inh inconclusive, Pol eta inh-1 79.4µM | Pol eta inh-2 inconclusive
CC(=O)OCC1=C(C(=O)O)N2C(=O)C(NC(=O)CC(C)c3ccccc3)C2SC1 (stereo not drawn)	POLI inh inconclusive, Pol eta inh-1 22µM (no result: POLB inh) | Pol kappa inh-2 inconclusive | Pol eta inh-2 inconclusive
N=C1/C(=C/c2ccc(OCc3ccccc3F)cc2)C(=O)N=C2SC(CC(=O)N3CCOCC3)=NN12	Pol kappa inh-1 inconclusive, POLI inh 25µM, POLB inh inconclusive | Pol eta inh-2 inconclusive
Cc1nnc(SCC2=C(C(=O)O)N3C(=O)C(NC(=O)COc4ccccc4)C3SC2)s1 (stereo not drawn)	Pol kappa inh-1 79µM, POLI inh inconclusive, Pol eta inh-1 10µM (no result: POLB inh) | Pol kappa inh-2 inconclusive | Pol eta inh-2 38
O=C(Nc1ccc(O)cc1)c1ccc2c(c1)C(=O)N(Cc1ccco1)C2=O	PI5P4Ka inh -57.3, POLI inh inconclusive, Pol eta inh-1 14.1µM | Pol eta inh-2 67.5
O=C(C[n+]1ccccc1)c1cccc([N+](=O)[O-])c1	none (no result: PI5P4Ka inh, PI4K2A block, POLB inh, Pol eta inh-1)
Cc1nnc(SCC2=C(C(=O)O)N3C(=O)C(NC(=O)COc4ccc(F)cc4)C3SC2)s1 (stereo not drawn)	Pol kappa inh-1 50µM, POLI inh 20µM, Pol eta inh-1 4µM (no result: POLB inh) | Pol kappa inh-2 9.5 | Pol eta inh-2 30
CN(C)CCCN(C(=O)c1cc2cc([N+](=O)[O-])ccc2s1)c1nc2cc3c(cc2s1)OCCO3	Pol kappa inh-1 inconclusive, PI5P4Ka inh -69, Pol eta inh-1 inconclusive (no result: POLB inh) | Pol kappa inh-2 60
Cc1nc2sc(C(=O)NCc3nccs3)c(N)c2c(C)c1Cl	none (no result: Pol kappa inh-1, PI5P4Ka inh, POLI inh, POLB inh, Pol eta inh-1)
O=C(COc1ccccc1)Nc1ccc(S(=O)(=O)NCc2ccco2)cc1	Pol kappa inh-1 inconclusive, PI5P4Ka inh inconclusive, POLI inh inconclusive, POLB inh 45µM, Pol eta inh-1 18µM | Pol eta inh-2 inconclusive
CCOc1ccccc1NC(=O)Cn1cnc2onc(-c3ccc(F)cc3)c2c1=O	none (no result: PI5P4Ka inh)
N=C1/C(=C\c2ccc(Br)o2)C(=O)N=C2SC(CC(=O)N3CCCCC3)=NN12	Pol kappa inh-1 32µM, PI5P4Ka inh -66, POLI inh inconclusive, POLB inh inconclusive, Pol eta inh-1 22µM | Pol eta inh-2 85
Cc1cc(C)cc(NC(=O)C2CCCN(C(=O)c3cnn(-c4ccccc4)c3-n3cccc3)C2)c1 (stereo not drawn)	none (no result: PI5P4Ka inh)
CC(C)=CCC/C(C)=C/CC/C(C)=C/CCC1(C)CCc2cc(O)ccc2O1 (stereo not drawn)	none (no result: PI5P4Ka inh, PI4K2A block, POLB inh, Pol eta inh-1)
COc1ccc2cc(C=O)ccc2c1	none (no result: Pol kappa inh-1, PI5P4Ka inh, POLI inh, POLB inh, Pol eta inh-1)
CC(=O)OCC1=C(C(=O)O)N2C(=O)C(NC(=O)COc3ccc(F)cc3)C2SC1 (stereo not drawn)	Pol kappa inh-1 22µM, POLI inh 5.6µM, Pol eta inh-1 8.9µM (no result: POLB inh) | Pol eta inh-2 27
CCCCc1ccc(-c2noc(CCC(=O)NCC)n2)cc1	none (no result: Pol kappa inh-1, PI5P4Ka inh, POLI inh, POLB inh, Pol eta inh-1)
C=CC1=C(C(=O)O)N2C(=O)C(NC(=O)Cc3ccccc3)C2SC1 (stereo not drawn)	Pol kappa inh-1 79µM, POLI inh 13µM, POLB inh inconclusive, Pol eta inh-1 22µM (no result: PI5P4Ka inh) | Pol eta inh-2 67
COc1ccc(C/C(O)=C(\C#N)c2nc3ccccc3s2)cc1	none (no result: PI5P4Ka inh) | GALK inh confirm 42µM | GALK redox cs inactive | HEK293 tox inactive
Cc1cc2nc3s/c(=C/c4ccc(-c5ccccc5C(=O)O)o4)c(=O)n3c2cc1C	PI5P4Ka inh -86.3, POLB inh inconclusive, Pol eta inh-1 25.1µM | Pol eta inh-2 33.8
